# High-throughput results deposited in PubChem BioAssay by National Center for Advancing Translational Sciences (NCATS).
# Shown are actives, neighbours in structure and some others; about 10% of the full set was active somewhere.
# BAZ2B block: qHTS Assay for Inhibitors of BAZ2B; AlphaScreen BAZ2B-H3K14Ac peptide displacement; AID 504333, 2011; Potency, µM (titrated, usually from 114 µM), for the others: top-dose activity change, negative = inhibition, actives largely listed as inhibitors; 360,000 compounds, 4.4% hits; Bromodomain adjacent to zinc finger domain protein 2B (Homo sapiens), Q9UIF8; further: potency means the concentration at half of the fitted maximal effect; on the % scale 0 is the no-effect control and ±100 the full control effect; nearly all actives have a fitted effect of over 60% in size
#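 In this displacement format the biotinylated H3(5-23) peptide acetylated at Lys14 serves as ligand at 50 nM, with BAZ2B at 50 nM in PBS pH 7.4 containing 0.01% Tween-20. Donor and acceptor beads are 10 ug/mL final.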
# CtBP-E1A inh: qHTS Assay for Inhibitors of the CtBP/E1A Interaction. CtBP / adenovirus E1A interaction (AlphaScreen). 340,000 compounds, 0.49% hits. AlphaScreen GST-E1A/His-CtBP binding, 1536-well; active compounds read low. activity change, % (concentration not given with the values); in the data active means activity change below about -65%; inconclusive means mostly about -30% to -63%; further: on the % scale 0 is the no-effect control and ±100 the full control effect
#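 In 5 uL wells, 23 nL compound meets equimolar GST-E1A and His-CtBP (5X stock 125 nM each) for 2 h, 37 °C. Beads (5X, 50 ug/mL) then 1 h, 37 °C, dark.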
# Six1-Eya2 blk: qHTS Assay for Inhibitors of the Six1/Eya2 Interaction; AID 651725, 2012; activity change, % (no concentration beside the values); AlphaScreen GST-Six1/His-Eya2 binding, biochemical; active compounds read low; Homeobox protein SIX1 (Homo sapiens) + Protein phosphatase EYA2 (Homo sapiens), …; 360,000 compounds, 0.56% hits; in the data active means activity change below about -65%; inconclusive means mostly about -30% to -63%; further: on the % scale 0 is the no-effect control and ±100 the full control effect
#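 Six1/Eya2 binding was read as AlphaScreen signal after compounds were pinned into GST-Six1 plus His-tagged Eya2 (5X stock 250/500 nM) in pH 8.0 Tris/NaCl/TCEP buffer, beads added, then incubated 1 h, 37 C, dark.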
# JMJD2A Tudor inh: qHTS Assay for Inhibitors of JMJD2A-Tudor Domain | Potency, µM (highest dose often 114 µM), for the others: top-dose activity change, negative = inhibition, actives largely listed as inhibitors | Lysine-specific demethylase 4A (Homo sapiens), O75164 | AlphaScreen JMJD2A-Tudor / H3K4me3 peptide binding | 390,000 compounds, 4.4% hits; further: potency means the concentration at half of the fitted maximal effect; on the % scale 0 is the no-effect control and ±100 the full control effect; nearly all actives have a fitted effect of over 50% in size
# HP1b binding inh: HTS for Inhibitors of HP1-beta Chromodomain Interactions with Methylated Histone Tails | Chromobox protein homolog 1 (Homo sapiens), P83916 | Potency, µM (doses to about 114 µM), inactives show at the highest dose activity change, negative = inhibition, hits mostly inhibitors | 390,000 compounds, 0.56% hits | AlphaScreen HP1-beta / biotin-H3K9me3 peptide binding; further: potency means the concentration at half of the fitted maximal effect; nearly all actives have a fitted effect of over 70% in size
# Target sequence (P83916 whole entry, looked up): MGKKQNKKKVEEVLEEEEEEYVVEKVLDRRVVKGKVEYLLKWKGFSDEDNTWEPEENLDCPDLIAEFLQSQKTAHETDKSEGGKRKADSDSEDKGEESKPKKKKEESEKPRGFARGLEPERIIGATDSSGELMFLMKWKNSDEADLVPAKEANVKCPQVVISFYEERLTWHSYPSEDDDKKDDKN
#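 Compound inhibition of the preformed complex between 50 nM HP1-beta and 50 nM biotinylated H3K9me3 peptide was read by AlphaScreen. Buffer was PBS pH 7.4 with 0.01% Tween-20. Incubations ran 30 min at room temperature, with 10 ug/mL donor/acceptor beads.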
# G9a inh: qHTS Assay for Inhibitors of Histone Lysine Methyltransferase G9a; AID 504332, 2011; G9a H3K9 monomethylation, AlphaScreen, 2 h; 350,000 compounds, 8.8% hits; Potency, µM (titrated, usually from 102 µM), for inactives: at the highest dose activity, negative = inhibition, hits mostly inhibitors; further: potency means the concentration at half of the fitted maximal effect; on the % scale 0 is the no-effect control and ±100 the full control effect; nearly all actives have a fitted effect of over 75% in size
# Target sequence (Q96KQ7 913-1193 limits assumed): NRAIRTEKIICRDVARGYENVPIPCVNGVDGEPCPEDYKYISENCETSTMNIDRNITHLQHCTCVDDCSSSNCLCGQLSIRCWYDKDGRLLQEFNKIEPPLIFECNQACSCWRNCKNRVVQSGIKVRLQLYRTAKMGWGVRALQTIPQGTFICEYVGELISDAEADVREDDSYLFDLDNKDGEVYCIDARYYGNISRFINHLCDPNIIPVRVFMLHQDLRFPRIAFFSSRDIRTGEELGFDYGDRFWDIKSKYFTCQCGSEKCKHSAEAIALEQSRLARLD
#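 Quantitative HTS format: methyltransferase activity on a biotin-tagged H3K9 peptide is measured by AlphaScreen, using a rabbit anti-monomethyl-H3K9 antibody with streptavidin donor and anti-IgG acceptor beads. Final levels are 20 nM enzyme, 500 nM peptide, 20 uM SAM; 2 h RT.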
# Active calls of the source: *; u = inconclusive; x = no result shown; [ ] = remark or other dose. Unless noted, the call rests on the fitted dose curve; in most records, active means well fitted inhibition curve with a large enough effect; inconclusive means small, poorly fitted or top-dose-only effect; inactive means no such curve, though single readings can be large or run the other way.
SMILES,BAZ2B block,CtBP-E1A inh,Six1-Eya2 blk,JMJD2A Tudor inh,HP1b binding inh,G9a inh
NC(=O)C[C@H](N)c1cn([C@@H](CC(N)=O)C(=O)N2CCNCC2)nn1,u,-14,-8,79µM*,-4%,-15%[2.33 µM]
CN1/C(=C\C(=O)CSc2nnc(NCc3ccccc3)s2)C(C)(C)c2ccccc21,u,-1,-17,u,6%,3.2µM*
O=C(O)CCC/C=C\C[C@@H]1C(/C=C/[C@@H](O)COc2cccc(C(F)(F)F)c2)[C@@H](O)C[C@@H]1O (stereo partly specified),x,x,x,x,x,29%[59 µM]
O=C(CSc1nc2ncc(Cl)cc2[nH]1)c1c[nH]c2ccccc12,-4%,3,6,-13%,13%,x
O=C(CSc1nc2ncccc2[nH]1)NC1CCCC1,4%,4,1,0%,-4%,22µM*
COc1cccc(C(=O)N(C)c2nnc(-c3ccncc3)s2)c1,1%,13,-1,-13%,30%,79µM*
Cc1noc(C)c1S(=O)(=O)NC(=O)C1(C)CCN1C(=O)C1(c2ccc(Cl)cc2)CC1 (stereo unspecified),x,4,5,x,x,x
CC(C)(C)C1CCc2c(sc(NC(=O)c3ccco3)c2C(=O)Nc2ccccc2Cl)C1 (stereo unspecified),5%,x,x,-5%,38%,-37%[59 µM]
NS(=O)(=O)c1ccc(Nc2nc(-c3ccc(O)cc3O)cs2)cc1,u,-80*,-67*,-23%,-16%,1%[59 µM]
CC(C)c1ccc(NC(=O)c2ccc(Br)o2)cc1,6%,5,2,-1%[11.4 µM],2%,-17%[59 µM]
CCc1c(C)sc(NC(=O)c2cc(-c3ccc(OC)cc3)on2)c1C#N,-3%,x,x,2%,9%,10µM*
CC(C)OC(=O)CC1C(=O)NCCN1C(=S)NC(=O)c1ccc(F)cc1 (stereo unspecified),-20%,-4,-5,-14%,41%,40µM*
COC(=O)c1c(-c2cccs2)csc1NC(=O)c1ccc(C)cc1,u,x,x,-28%,-23%,u
O=C(CNc1ccc(Cl)c(C(F)(F)F)c1)N1CCN(S(=O)(=O)c2ccccc2)CC1,x,0,-4,79µM*,-33%,x
O=C(CSc1nccn1Cc1ccccc1)Nc1nc2ccccc2s1,u,x,x,50µM*,-5%[57 µM],-43%[59 µM]
Fc1ccc(CN2CCN(c3ncnc4scc(-c5ccccc5)c34)CC2)cc1,-10%,-6,-29,u,22%,41%[2.33 µM]
O=C(CCSc1ccccc1)Nc1ccc(S(=O)(=O)N2CCOCC2)cc1,56µM*,0,-3,-24%,49%,-46%
COCCn1c(C)cc(C(=O)COC(=O)c2cccc(O)c2)c1C,u,-6,-11,-24%,-6%,u
Cc1ccc(S(=O)(=O)Nc2ccc(-c3cn4ccc(C)cc4n3)cc2)cc1,-10%,x,-13,u,2%,45µM*
CCN(CC)CCN(C(=O)c1ccc(C(=O)c2ccccc2)cc1)c1nc2ccc(OC)cc2s1,u,-6,-15,u,0%,45µM*
Cc1ccc(S(=O)(=O)N2CCC(n3nnc4cc(C)ccc43)CC2)cc1,-6%,8,4,-14%,22%,7%[59 µM]
COc1cc2c(cc1OC)CN(C(=O)CSc1nnc3scc(-c4ccccc4)n13)CC2,-24%,-3,2,-16%,51%,14µM*
O=C1/C(=C/c2ccccc2)SC(=S)N1CC(=O)N1CCCCC1c1cccnc1 (stereo unspecified),32µM*,-23,-19,35µM*,-15%,40µM*
CCOC(=O)C1=C(c2ccccc2)NC(SC)=C(C#N)C1c1ccco1 (stereo unspecified),-33%,0,-4,u,40%,45µM*
CC1CN(C(=O)C(C)N2CCN(c3cccc(Cl)c3)CC2)CC(C)O1 (stereo unspecified),-3%,0,4,63µM*,u,35%
SMILES,BAZ2B block,CtBP-E1A inh,Six1-Eya2 blk,JMJD2A Tudor inh,HP1b binding inh,G9a inh
Cn1c(=O)c(C(=O)NNC(=O)c2ccccc2Br)c(O)c2ccccc21,-2%,u,-66*,-9%,45%,10%[59 µM]
COc1cc2c(cc1OC)C(/C(C#N)=N\O)=NC(C)(C)C2,-2%,1,3,-16%,11%,11µM*
O=C(O)c1ccccc1C(=O)Nc1ccccn1,-28%,1,4,-35%,13%,u
Cc1ccc(-c2nc3cc(C(C)C)ccc3o2)cc1NC(=O)c1cc2ccccc2o1,3%,x,x,-8%,35%,-47%[59 µM]
CCOC(=O)c1cn2nc(-c3ccc(OCC)cc3)cc2nc1C1CCN(C(=O)OC(C)(C)C)CC1,5%,-1,3,30%,82%,17%
CC(=O)Nc1ccc(NC2=CC(=O)c3ccccc3C2=O)cc1,13µM*,-6,-4,25µM*,-30%,2µM*
CS(=O)(=O)c1ccc2nc(NC(=O)C3CC(=O)N(c4ccc(F)cc4)C3)sc2c1 (stereo unspecified),-17%,-1,-19,-6%,29%,u
Cc1ccc(CC(=O)Nc2cc(C)ccn2)cc1,-37%,-14,-2,-4%,26%,9%
N#Cc1nc(COc2cccc(Cl)c2)oc1N1CCN(c2ccccc2)CC1,u,-9,u,u,-29%,u
Cc1cc(OCC(=O)N(Cc2ccc(N(C)C)cc2)Cc2ccco2)cc(C)c1Cl,10µM*,x,x,14µM*,-17%,11µM*
COc1ccc(C(=O)OCC(=O)Nc2cc(C)c(C)cc2[N+](=O)[O-])cc1,-19%,x,0,-26%,27%,-3%[59 µM]
O=C(C1CC(c2ccc(F)cc2)=NO1)N1CCc2ccccc2C1 (stereo unspecified),3%,2,-3,-22%,26%,14%
OC[C@H]1O[C@@H]2O[C@H]3[C@H](O)[C@@H](O)[C@@H](O[C@H]4[C@H](O)[C@@H](O)[C@@H](O[C@H]5[C@H](O)[C@@H](O)[C@@H](O[C@H]6[C@H](O)[C@@H](O)[C@@H](O[C@H]7[C@H](O)[C@@H](O)[C@@H](O[C@H]1[C@H](O)[C@H]2O)O[C@@H]7CO)O[C@@H]6CO)O[C@@H]5CO)O[C@@H]4CO)O[C@@H]3CO,-4%,8,-1,u,14%,20%[12.7 µM]
COCCNC(=O)CSc1nc(-c2ccc(C)cc2)[nH]c1-c1ccc(OC)cc1,u,x,x,-28%,-3%,-20%[59 µM]
COc1cc(C2c3sc(=O)[nH]c3SC3C(=O)N(c4ccc(C)cc4)C(=O)C32)ccc1O (stereo unspecified),u,0,-6,-32%,1%,u
